Results from PubChem BioAssay (NCI).
About 83,000 compounds went through this panel and 20% of them were active in at least one assay; those are over-represented in the sample as a whole.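 48-hour exposure, single concentration, 96-well plates; percent growth endpoint where 0 means no net growth. Active: below 10.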 Unmarked numbers belong to inactive results. The source made the active and inactive calls.

Legend:
Test in all cases: NCI-60 one-dose screen, 48 h (100 = growth as untreated, 0 = no growth, -100 = all killed)
Conditions in all cases: 10 µM unless noted
DU-145 prostate = system: DU-145 prostate
K-562 leukemia = system: K-562 leukemia
MALME-3M melanoma = system: MALME-3M melanoma
MDA-MB-231 breast = system: MDA-MB-231 breast
RXF 393 renal = system: RXF 393 renal
SF-268 CNS = system: SF-268 CNS
SF-295 CNS = system: SF-295 CNS
SF-539 CNS = system: SF-539 CNS
UACC-257 melanoma = system: UACC-257 melanoma
M14 melanoma = system: M14 melanoma
HCT-15 colon = system: HCT-15 colon
HT29 colon = system: HT29 colon
SNB-75 CNS = system: SNB-75 CNS
SNB-19 CNS = system: SNB-19 CNS
U251 CNS = system: U251 CNS
PC-3 prostate = system: PC-3 prostate
SK-MEL-5 melanoma = system: SK-MEL-5 melanoma
UACC-62 melanoma = system: UACC-62 melanoma
LOX IMVI melanoma = system: LOX IMVI melanoma
SK-MEL-28 melanoma = system: SK-MEL-28 melanoma

Structure (SMILES) | growth (DU-145 prostate) [%] | growth (K-562 leukemia) [%] | growth (MALME-3M melanoma) [%] | growth (MDA-MB-231 breast) [%] | growth (RXF 393 renal) | growth (SF-268 CNS) [%] | growth (SF-295 CNS) [%] | growth (SF-539 CNS) | growth (UACC-257 melanoma) [%] | growth (M14 melanoma) [%] | growth (HCT-15 colon) [%] | growth (HT29 colon) | growth (SNB-75 CNS) | growth (SNB-19 CNS) [%] | growth (U251 CNS) [%] | growth (PC-3 prostate) [%] | growth (SK-MEL-5 melanoma) [%] | growth (UACC-62 melanoma) [%] | growth (LOX IMVI melanoma) [%] | growth (SK-MEL-28 melanoma) [%]
Cc1c(C(=O)C(SC(=S)N2CCOCC2)SC(=S)N2CCOCC2)nnn1-c1ccc([N+](=O)[O-])cc1 | 109 | 74.7 | 93.7 | 101 | 105% | 104 | 96.5 | 101% | 93.2 | 89.8 | 89.3 | 92.3% | 94.2% | 96.3 | 95.3 | 96.1 | 107 | 88 | 108 | 103
O=S(=O)(Nc1ccc(Br)cc1)c1ccc(-c2cnc(C3CC3)o2)cc1 | 38.1 | 11.3 | 44.4 | 35.2 | 10.4% | 39.9 | 28.9 | 3.63% (active) | 66.1 | 18.1 | 20.8 | 13.9% | -6.53% (active) | 35.3 | 24.9 | 29.2 | 19.2 | 23.6 | 45.9 | 53.5
CC(C)(C)n1cc(-c2ccnc(NCCNS(=O)(=O)c3cccc4ccccc34)c2)c(-c2cccc(O)c2)n1 | 83.3 | 15.4 | 75.7 | 81.9 | 73.3% | 81.4 | 92.5 | 77.1% | 81.1 | 66.5 | 20.9 | 6.71% (active) | 37.9% | 88 | 57.5 | 59 | 45.1 | 76.9 | 61.8 | 83.4
CCOC(=O)CC1C(CNC(=O)NC)OC(n2cnc3c(NC(=O)Nc4ccccc4)ncnc32)C1O[Si](C)(C)C(C)(C)C (stereo not given) | 63.3 | 58.7 | 55.3 | 50.8 | -45.2% (active) | 58.6 | 16 | 52.6% | 87.5 | 67.3 | 55.7 | 27% | 63.4% | 93.9 | 34 | 47 | 58.3 | 80.4 | 50.5 | 83.9
COc1ccc(NC(=O)c2ccc(Cl)cc2Cl)cc1 | 95.1 | 99 | 104 | 109 | 108% | 100 | 102 | 98.9% | 96.8 | 93.3 | 94 | 100% | 89.9% | 104 | 92.2 | 98.8 | 92.3 | 96.3 | 98.2 | 105
COc1cc(CNC(=O)CCCC/C=C/C(C)C)ccc1OCc1cn(-c2ccc(C(F)(F)F)cc2)nn1 | 80.7 | 76.3 | 99.7 | 70.7 | 65.6% | 87.8 | 90.9 | 81.9% | 98.2 | 97.5 | 59.7 | 79% | 49.7% | 76.1 | 46.7 | 62.2 | 97.1 | 84.3 | 60.3 | 107
CCOC(=O)c1cnc2sc(-c3ccc(OC)cc3)nc2c1Cl | 96.3 | 107 | 76.3 | 101 | 101% | 103 | 105 | 104% | 101 | 79.1 | 92.9 | 116% | 94.7% | 104 | 103 | 104 | 84.2 | 88.7 | 86.8 | 99
COc1cccc(-c2nn(-c3ccccc3)cc2-c2ccnc(-c3cccnc3)c2)c1 | 104 | 81.2 | 83 | 86.8 | 107% | 94.9 | 89.2 | 90.1% | 117 | 92.8 | 89.6 | 96.7% | 93% | 97.6 | 104 | 70.6 | 81.2 | 86.6 | 87.4 | 100
